Source: PubChem BioAssay (NCI)
Compounds without any hit were thinned out: in the full panel of roughly 83,000, 20% have a hit.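 Values shown are percent growth following 48 h exposure of cells in 96-well plates to a single concentration of compound; below 10 was considered active.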 The source made the active and inactive calls.

These compounds were tested on RPMI-8226 leukemia (assay: NCI-60 one-dose screen, 48 h (100 = growth as untreated, 0 = no growth, -100 = all killed)). Details: 10 µM unless noted.
Description: Growth inhibition of the RPMI-8226 human tumor cell line is measured as a screen for anti-cancer activity. Cells are grown in 96 well plates and exposed to the test compound for 48 hours. Compounds are tested at a single concentration, which is 10^-5 M for most compounds. The reported endpoint is percent growth (GI% or GIPRCNT), where numbers from 0 - 100% represent growth inhibition, and numbers from -100% - 0 represent cell death. For example, a value of 40 represents 60% growth inhibition. A value of 0 means no net growth occurred over the course of the experiment. A value of -40 indicates 40% of cells at the beginning of the experiment died by the end of the experiment. A value of -100 means all cells are dead at the end of the experiment.
NCI-60 Human Tumor Cell Lines Screen was performed using the standard one-dose NCI protocol, which is described in more detail at https://dtp.cancer.gov/discovery_development/nci-60/default.htm.
Compounds with GIPRCNT values below 10 were considered active. Activity score was based on GIPRCNT using the following formula: […]
Score is 0 for GIPRCNT values of 100 or above, 50 for GIPRCNT values of 0, and 100 for GIPRCNT values of -100.

| Compound | growth |
| --- | --- |
| CN(C)C(=O)Oc1ccccc1-c1ccccc1 | 104% (inactive) |
| COc1ccc(-n2c(C)nc3cc(OC)c(OC)cc3c2=O)cc1OC | 104% (inactive) |
| O=C1C=C2C(=CCOC2O)O1 (stereo not given) | -19.1% (active) |
| Clc1cccc(NCOOC2(OOCNc3cccc(Cl)c3)CCCCCC2)c1 | 91.9% (inactive) |
| COC(=O)[C@@H](C)C[C@H](Cc1ccccc1)NC(=O)c1cccc([C@@H](C[C@H](C(C)C)N(C)C(=O)[C@@H](NC(=O)[C@H]2CCCCN2C)C(C)C)OC(C)=O)n1 | 22.4% (inactive) |
| NC1CC2CCCCC2CC1(O)c1ccccc1 (stereo not given) | 93.6% (inactive) |
| Cc1cc(N(CCCl)CCCl)ccc1C=Nc1ccccc1-c1ccccc1 | 86.7% (inactive) |
| O=C(O)C1C(C(=O)O)C2(Cl)C(Cl)=C(Cl)C1(Cl)C2(Cl)Cl.[Hg] (stereo not given) | 84% (inactive) |
| COC(=O)[C@@H](C)C[C@H](Cc1ccccc1)NC(=O)c1csc([C@@H](C[C@H](C(C)C)N(C)C(=O)[C@@H](NC(=O)[C@H]2CCCCN2C)C(C(F)(F)F)C(F)(F)F)OC(C)=O)n1 | 11.2% (inactive) |
| CC12CC=CCC1CCC1C2CCC2(C)C(c3ccc(=O)oc3)CCC12O (stereo not given) | -9.88% (active) |
| O[C@H](CN1CC1)[C@@H](O)CN1CC1 | 88% (inactive) |
| COc1ccc(/C=C\c2cc(OC)c(OC)c(OC)c2)c(NS(=O)(=O)c2ccc(Cl)cc2)c1O | 7.02% (active) |
| C=C1C(=O)O[C@H]2[C@H]1CC/C(COC(=O)C(=O)c1cn(Cc3ccccc3)c3ccccc13)=C\CC[C@@]1(C)O[C@@H]21 | -36.2% (active) |
| CCOC(=O)[C@@H](C)C[C@H](Cc1ccccc1)NC(=O)c1csc([C@@H](C[C@H](C(C)C)N(C)C(=O)[C@@H](NC(=O)[C@H]2CCCCN2C)C(C)(C)CC)OC(C)=O)n1 | -1.78% (active) |
| COc1cccc2c1c(C(=O)c1ccco1)cn2Cc1ccc(F)cc1 | 182% (inactive) |
| CCOC(=O)C(Cc1ccc(N(CCCl)CCCl)cc1)NC(=O)C(CC(C)C)NC(C)=O (stereo not given) | 21% (inactive) |
| CC(=O)Nc1nc2c(s1)CC[C@@]1(C)C2=CC[C@H]2[C@@H]3CC[C@H](O)[C@@]3(C)CC[C@@H]21 | 34.1% (inactive) |
| Nc1ccc(OCCNS(=O)(=O)c2cccc(S(=O)(=O)F)c2)c(Cl)c1 | 80.4% (inactive) |
| COc1cc2c(=O)n(C3CCCCCCC3)c3c4cc[nH]c4ncc3c2cc1OC | 50.1% (inactive) |
| COc1ccc(/C=C\c2cc(OC)c(OC)c(OC)c2)cc1NC(=O)/C=C/c1ccc(OC)c(OC)c1 | 53.6% (inactive) |

| Compound | growth |
| --- | --- |
| CC(=O)OCc1cc[c]([Hg][Cl])o1 | 26.4% (inactive) |
| C/C(=C\c1ccn(-c2ccccc2N)n1)[C@@H]1C[C@@H]2O[C@]2(C)CCC[C@H](C)[C@H](O)[C@@H](C)C(=O)C(C)(C)[C@@H](O)CC(=O)O1 | 15.3% (inactive) |
| Brc1ccc2c(c1)c(-c1nc(-c3c[nH]c4ncccc34)cs1)cn2CCN1CCOCC1 | 40.1% (inactive) |
| COc1cc2c(cc1OCc1ccccc1)C(CC(C)C)=[N+](C)CC2 | 56.4% (inactive) |
| COC(=O)[C@@H](C)C[C@H](Cc1cn(C)c2ccccc12)NC(=O)c1csc([C@@H](C[C@H](C(C)C)N(C)C(=O)[C@@H](NC(=O)[C@H]2CCCCN2C)C(C)C)OC(C)=O)n1 | 10.5% (inactive) |
| O=[N+]([O-])c1cnc[nH]1 | 107% (inactive) |
| c1cnc2[nH]cc(-c3csc(-c4cn(CCCCN5CCOCC5)c5ccccc45)n3)c2c1 | 32.6% (inactive) |
| CC1=C(CCCOC(=O)CN)C2=C(C)C3(CC3)[C@@](C)(O)C(=O)C2=C1 | 88.8% (inactive) |
| COc1cc2c(c(OC)c1OC)-c1ccc([O-])c(=O)cc1[C@@H](NC(C)=O)CC2.COc1cc2c(c(OC)c1OC)-c1ccc([O-])c(=O)cc1[C@@H](NC(C)=O)CC2.[Cu+2] | 15.3% (inactive) |
| COc1cc(C=Nc2cc(Cl)cc(Cl)c2)ccc1N(CCCl)CCCl | 75% (inactive) |
| NC(=Nc1ccccc1)N[N+](=O)[O-] | 104% (inactive) |
| O=C(O)CNC(=O)C(Cl)(Cl)Cl | 92.3% (inactive) |
| O=[N+]([O-])CC(c1ccccc1Cl)c1c(-c2ccccc2)[nH]c2ccccc12 (stereo not given) | 45.2% (inactive) |
| COc1cc(NCCCN=C(N)N)c2ncccc2c1 | 85.4% (inactive) |
| COc1ccc(C(O)(C(=O)O)c2ccc(OC)cc2)cc1 | 78.2% (inactive) |
| COC(=O)[C@@H](C)C[C@H](Cc1ccccc1)NC(=O)c1csc([C@@H](C[C@H](C(C)C)N(C)C(=O)[C@@H](NC(=O)[C@H]2CCCCN2C)C2CC2)OC(C)=O)n1 | 34.9% (inactive) |
| C/C(=C\c1ccn(-c2ccc(N)cc2)n1)[C@@H]1C[C@@H]2O[C@]2(C)CCC[C@H](C)[C@H](O)[C@@H](C)C(=O)C(C)(C)[C@@H](O)CC(=O)O1 | 15.6% (inactive) |
| C=CCCCCCCCCC(=O)[O-].C=CCCCCCCCCC(=O)[O-].[Zn+2] | 95.2% (inactive) |
| CC(=O)c1ccc(C(=O)NCC2CCC3(CC2)OOC2(CCCCC2)OO3)cc1 | 69.3% (inactive) |
| CC12CC(=O)C3(SC#N)C(CCC4=CC(=O)CCC43C)C1CCC2=O (stereo not given) | 77.5% (inactive) |
